Values without a mark were called inactive. For some of these results: Results with a measured potency or affinity are listed apart. Calls of active or inactive are those of the source. Unless noted, no rule for the calls is given here.

Test [1] is described as follows: antimalarial activity against Dd2 strain (AID 2302;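 active = growth inhibition above 50% at the single 2 µM test dose, taken to imply half-maximal potency below 2 µM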;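 also: 0% = DMSO untreated growth and 100% = chloroquine plus artemisinin killed control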). Conditions: P. falciparum Dd2 in RBCs, LDH growth readout, 72 h; at 2 µM; active compounds read high.
Test [2] is described as follows: human hepatoma cell viability loss – ATP luminescence, cytotoxicity control for P. falciparum antimalarial project, primary screen (AID 2303;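 active = inhibition above 50%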;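 also: 0% = DMSO wells and 100% = digitonin-killed cells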). Conditions: HepG2 viability, 24-48 h, at 10 µM, active compounds read high.
The target in test [3] is L-lactate dehydrogenase (Plasmodium falciparum (isolate CDC / Honduras)) (UniProt Q27743). The experiment in a line: PfLDH activity inhibition – cell lysate, 3D7 strain, counter-screen for P. falciparum growth inhibition project (AID 2304).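 Also: 0% = vehicle and 100% = reference inhibitor.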 The settings on record: P. falciparum 3D7 crude extract, LDH APAD/NBT absorbance; at 2 µM; active compounds read high. In general terms: The purpose of a counterscreen is to sort out artefacts and off-target activity.
L-lactate dehydrogenase (Plasmodium falciparum (isolate CDC / Honduras)), sequence (Q27743 whole entry, looked up): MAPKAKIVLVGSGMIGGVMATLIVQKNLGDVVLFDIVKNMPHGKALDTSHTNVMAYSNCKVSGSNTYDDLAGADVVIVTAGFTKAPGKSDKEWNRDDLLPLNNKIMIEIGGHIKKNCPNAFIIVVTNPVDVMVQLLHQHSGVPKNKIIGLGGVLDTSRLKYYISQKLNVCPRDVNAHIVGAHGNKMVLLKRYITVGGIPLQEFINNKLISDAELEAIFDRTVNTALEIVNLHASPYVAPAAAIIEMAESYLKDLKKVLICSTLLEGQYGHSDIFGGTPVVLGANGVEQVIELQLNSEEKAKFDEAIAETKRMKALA

Test [4] can be described thus: inhibition of 3D7 malaria parasite growth – strain 3D7 (AID 2306).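 Also: 0% = DMSO wells and 100% = chloroquine plus artemisinin control wells.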 The settings on record: P. falciparum 3D7 erythrocytic growth, LDH absorbance, 72 h; at 2 µM; active compounds read high.
The target in test [5] is Calcium-dependent protein kinase 1 (Plasmodium falciparum (isolate 3D7)) (UniProt P62344). The experiment in a line: PfCDPK1 kinase inhibitors, biochemical, TCAMS library (AID 1159585; cut-off not given, nearly all actives have IC50 up to about 0.98 µM;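 also: inhibitors leave more ATP so luminescence rises with inhibition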). The settings on record: recombinant PfCDPK1, Kinase-Glo ATP depletion luminescence. Background: In Kinase-Glo more light means more ATP remaining.
Calcium-dependent protein kinase 1 (Plasmodium falciparum (isolate 3D7)), sequence (P62344 whole entry, looked up): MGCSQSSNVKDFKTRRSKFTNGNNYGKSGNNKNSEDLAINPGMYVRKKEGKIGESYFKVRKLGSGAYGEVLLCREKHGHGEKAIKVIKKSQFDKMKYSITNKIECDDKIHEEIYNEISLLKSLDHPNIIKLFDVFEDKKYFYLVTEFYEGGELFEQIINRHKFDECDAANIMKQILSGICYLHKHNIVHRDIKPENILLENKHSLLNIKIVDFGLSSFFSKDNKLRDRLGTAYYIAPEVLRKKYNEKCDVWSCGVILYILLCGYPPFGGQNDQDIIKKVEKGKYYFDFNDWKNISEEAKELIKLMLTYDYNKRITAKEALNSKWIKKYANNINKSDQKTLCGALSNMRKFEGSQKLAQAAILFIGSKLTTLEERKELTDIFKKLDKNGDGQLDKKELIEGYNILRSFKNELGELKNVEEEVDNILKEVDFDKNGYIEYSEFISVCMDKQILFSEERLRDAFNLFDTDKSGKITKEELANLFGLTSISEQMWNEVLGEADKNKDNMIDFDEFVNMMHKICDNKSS
Test [6] addresses Plasmodium falciparum protein kinase 6 (PK6, PF3D7_1337100) (UniProt Q8IDW1). The test is described as follows: PfPK6 kinase inhibitors, biochemical, TCAMS library (AID 1159586). The settings on record: recombinant PfPK6, Kinase-Glo ATP depletion luminescence.
In test [7] the target is Protein kinase 7 (PK7), Plasmodium falciparum 3D7 (PF3D7_0213400) (UniProt Q7YTF7). The test is described as follows: inhibition of Plasmodium PK7 catalytic activity – biochemical, TCAMS antimalarial set, Kinase-Glo luminescence (AID 1159587). The settings on record: recombinant PfPK7, Kinase-Glo ATP depletion luminescence.
Protein kinase 7 (PK7), Plasmodium falciparum 3D7 (PF3D7_0213400), sequence (Q7YTF7 1-343): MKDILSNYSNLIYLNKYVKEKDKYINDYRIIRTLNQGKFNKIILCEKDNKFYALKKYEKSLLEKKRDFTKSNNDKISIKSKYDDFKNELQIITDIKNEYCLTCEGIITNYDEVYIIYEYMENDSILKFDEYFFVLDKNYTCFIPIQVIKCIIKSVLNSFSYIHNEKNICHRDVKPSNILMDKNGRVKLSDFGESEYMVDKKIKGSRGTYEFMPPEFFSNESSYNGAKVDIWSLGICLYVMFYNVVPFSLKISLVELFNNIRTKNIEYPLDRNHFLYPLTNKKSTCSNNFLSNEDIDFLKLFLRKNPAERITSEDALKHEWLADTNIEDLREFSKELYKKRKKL
Test [8] addresses Calcium-dependent protein kinase 4 (Plasmodium falciparum (isolate 3D7)) (UniProt Q8IBS5). The test is described as follows: PfCDPK4 kinase inhibitors, biochemical, TCAMS library (AID 1159588; cut-off not given, nearly all actives have IC50 up to about 0.91 µM). The settings on record: recombinant PfCDPK4, Kinase-Glo ATP depletion luminescence.

Calcium-dependent protein kinase 4 (Plasmodium falciparum (isolate 3D7)), sequence (Q8IBS5 whole entry, looked up): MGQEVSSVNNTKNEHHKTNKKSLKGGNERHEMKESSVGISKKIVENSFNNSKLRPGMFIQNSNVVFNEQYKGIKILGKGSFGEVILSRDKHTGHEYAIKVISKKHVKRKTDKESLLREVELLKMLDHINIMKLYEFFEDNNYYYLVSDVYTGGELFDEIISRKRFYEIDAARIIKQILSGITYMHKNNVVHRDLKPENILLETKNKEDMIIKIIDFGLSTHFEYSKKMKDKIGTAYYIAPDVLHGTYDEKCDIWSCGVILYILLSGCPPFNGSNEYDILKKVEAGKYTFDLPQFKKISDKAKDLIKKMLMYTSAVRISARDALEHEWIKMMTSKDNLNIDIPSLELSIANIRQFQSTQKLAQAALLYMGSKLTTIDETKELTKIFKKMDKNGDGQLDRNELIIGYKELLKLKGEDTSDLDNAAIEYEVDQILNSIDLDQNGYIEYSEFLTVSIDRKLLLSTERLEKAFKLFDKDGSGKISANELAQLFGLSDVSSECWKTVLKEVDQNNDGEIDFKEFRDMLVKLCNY
Plasmodium falciparum protein kinase 6 (PK6, PF3D7_1337100), sequence (Q8IDW1 1-305): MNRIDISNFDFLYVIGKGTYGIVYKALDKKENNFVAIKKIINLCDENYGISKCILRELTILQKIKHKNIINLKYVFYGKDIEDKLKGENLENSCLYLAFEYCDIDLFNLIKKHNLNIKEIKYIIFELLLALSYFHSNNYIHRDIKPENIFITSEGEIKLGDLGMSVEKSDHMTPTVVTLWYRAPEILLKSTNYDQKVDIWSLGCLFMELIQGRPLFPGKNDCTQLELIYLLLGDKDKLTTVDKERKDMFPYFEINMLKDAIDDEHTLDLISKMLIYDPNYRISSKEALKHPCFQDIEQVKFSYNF

As for `Cn1c(NC(=O)C2CCCN(C(=O)c3ccc(O)c(-c4ccc(Cl)c(Cl)c4)c3)C2)nc2ccccc21` (stereo not given), the results for the growth inhibition in test [1] and in test [4] were 99% (active) and 98% (active), respectively. Also, the inhibition in test [2] was 0%; in test [3], -3%. For the same compound, the outcome in test [5], in test [6], in test [7] and in test [8] was inactive.
As to `Cc1[nH]c(C)c(-c2ccc(CCc3cccc(C(F)(F)F)c3)nc2)c(=O)c1Cl`, the growth inhibition in test [1] was 97% (active); in test [4] it was 99% (active). Besides, the inhibition in test [2] is 28%; in test [3], -2%. Moreover, the outcome in test [5], in test [6], in test [7] and in test [8] was inactive.
Regarding `c1ccc(OCCCCN2CCCCC2)cc1`, the growth inhibition in test [1] is 1%; in test [4], 95% (active). The inhibition in test [2] was 2%; in test [3], -11%. In addition, the result in test [5], in test [6], in test [7] and in test [8] was inactive.
As to `O=C(NCCCCN1CCC(C(c2ccccc2)c2ccccc2)CC1)c1ccc(NC(=O)c2ccc(Cl)cc2)cc1`, the growth inhibition in test [1] is 47%; in test [4], 100% (active). For the same compound, the inhibition in test [2] was 12%; in test [3] it was -2%. The result in test [5], in test [6], in test [7] and in test [8] was inactive.
For the compound `CCCCCCn1c(Sc2ccc(C#N)c([N+](=O)[O-])c2)nnc1-c1cc(OC)cc(OC)c1`, the growth inhibition in test [1] was 41%; in test [4], 95% (active). For the same compound, the inhibition in test [2] is 35%; in test [3], -5%. The outcome in test [5], in test [6], in test [7] and in test [8] was inactive.
As to `CCCC[C@@H](C(=O)NCCc1ccc(Cl)cc1)N1C(=O)CCC1C(=O)Nc1ccc(Cl)c(Cl)c1` (stereo not given in full), the results for the growth inhibition in test [1] and in test [4] were 2% and 95% (active), respectively. The inhibition in test [2] is 4%; in test [3], 2%. In addition, the result in test [5], in test [6], in test [7] and in test [8] was inactive.
As to `CC(C)NCc1ccc(-c2cccc(CN3CCC(c4ccccc4)CC3)c2)c(C(=O)NCC2CCCCC2)c1`, the growth inhibition in test [1] is 76% (active); in test [4], 98% (active). Besides, the figures for the inhibition in test [2] and in test [3] were 42% and -5%, respectively. For the same compound, the result in test [5], in test [6], in test [7] and in test [8] was inactive.
In the case of `O=C(NC(NC(=S)Nc1ccc([N+](=O)[O-])cc1)C(Cl)(Cl)Cl)c1cccc(Cl)c1` (stereo not given), the results for the growth inhibition in test [1] and in test [4] were 100% (active) and 97% (active), respectively. Moreover, the inhibition in test [2] was 24%; in test [3], 0%. In addition, the result in test [5], in test [6], in test [7] and in test [8] was inactive.
With `CCN(C)CCCn1c(N(C)C)nc2cc(-n3cnc4cc(-c5ccc(Cl)cc5)sc4c3=O)ccc21`, the growth inhibition is 12% in test [1] and 80% (active) in test [4]. For the same compound, the inhibition in test [2] was 83% (active); in test [3], 5%. Also, the result in test [5], in test [6], in test [7] and in test [8] was inactive.
Consider `CCOc1ccc(N2C(N)=NC(N)=NC2(C)C)cc1`, for which the growth inhibition in test [1] was -2%; in test [4] it was 95% (active). Further, the results for the inhibition in test [2] and in test [3] were 10% and 0%, respectively. Further, the outcome in test [5], in test [6], in test [7] and in test [8] was inactive.
With `C[C@@H](Oc1cc(-n2cnc3ccc(NC(=O)CCN4CCCCC4)cc32)sc1C(N)=O)c1ccccc1Cl`, the figures for the growth inhibition in test [1] and in test [4] were 60% (active) and 101% (active), respectively. For the same compound, the inhibition in test [2] is 36%; in test [3], 3%. Besides, the result in test [5], in test [6], in test [7] and in test [8] was inactive.
In the case of `CC(=O)c1cccc(Nc2nc3c(C#N)c(OCc4cc(Cl)cc(Cl)c4)ccc3[nH]2)c1`, the growth inhibition in test [1] was 45%; in test [4], 86% (active). For the same compound, the inhibition is 29% in test [2] and 0% in test [3]. The result in test [5], in test [6], in test [7] and in test [8] was inactive.
In the case of `Nc1c(Cl)cc(C(O)CNCCCCCCOCCc2ccc(O)cc2)cc1Cl` (stereo not given), the growth inhibition in test [1] and in test [4] was 97% (active) in each case. For the same compound, the inhibition was 13% in test [2] and -3% in test [3]. The result in test [5], in test [6], in test [7] and in test [8] was inactive.
Consider `N#Cc1ccc2c(c1)CCN(CCC1CCC(NC(=O)/C=C/c3nc4ccccc4s3)CC1)CC2` (stereo not given), for which the results for the growth inhibition in test [1] and in test [4] were -2% and 90% (active), respectively. Also, the inhibition in test [2] was 6%; in test [3], -4%. Further, the result in test [5], in test [6], in test [7] and in test [8] was inactive.
`CCCC(C(=O)OCCNC)(c1ccccc1)c1ccccc1`: the growth inhibition was 96% (active) in test [1] and 98% (active) in test [4]. Besides, the inhibition in test [2] and in test [3] was 7% each time. Further, the outcome in test [5], in test [6], in test [7] and in test [8] was inactive.
`NC1CCN(Cc2cccc(-c3ccc(-c4nc5ccccc5[nH]4)cc3)c2)C1` (stereo not given): the values for the growth inhibition in test [1] and in test [4] were 58% (active) and 100% (active), respectively. Also, the inhibition is 24% in test [2] and -7% in test [3]. Moreover, the result in test [5], in test [6], in test [7] and in test [8] was inactive.
Regarding `CCOc1ccc(-c2nonc2NC(=O)c2ccccc2F)cc1OCC`, the values for the growth inhibition in test [1] and in test [4] were 100% (active) and 90% (active), respectively. The inhibition in test [2] is -8%; in test [3], 0%. Besides, the outcome in test [5], in test [6], in test [7] and in test [8] was inactive.
`CCNc1cc(C(=O)N[C@@H](Cc2ccccc2)[C@H](O)CNCCc2cc(OC)cc(OC)c2)cc(N2CCCCS2(=O)=O)c1`: the values for the growth inhibition in test [1] and in test [4] were 28% and 89% (active), respectively. The inhibition is 3% in test [2] and 0% in test [3]. Besides, the result in test [5], in test [6], in test [7] and in test [8] was inactive.
As for `CCN(CC)CC(O)c1cc(-c2ccc(C)cc2)nc2c(C)cc(C)cc12` (stereo not given), the growth inhibition in test [1] is 99% (active); in test [4], 100% (active). In addition, the inhibition in test [2] is 3%; in test [3], 1%. Also, the result in test [5], in test [6], in test [7] and in test [8] was inactive.
Consider `NC(=O)NC(=O)C=Cc1ccco1`, for which the growth inhibition is -3% in test [1] and 97% (active) in test [4]. Besides, the inhibition in test [2] was 32%; in test [3], -7%. Moreover, the result in test [5], in test [6], in test [7] and in test [8] was inactive.

What is called inhibition is the drop in the measured response relative to a control, in per cent.

(Values after PubChem BioAssay.)
